# Reference: PubChem BioAssay AID1159580 (chemical genetic matrix, 2015)
# Screen size: about 5,500 compounds; about 2,000 (36%) were called active. Not shown: some 18% with an inconclusive outcome. The list shows a part of the results. Unmarked numbers belong to inactive results. Rule as the data show it: active = normalized growth mostly below about 0.91 (no sharp cut-off); inconclusive = no clear call, values can overlap the other calls; inactive = mostly above about 0.92.
# Experiment: chemical genetic growth profiling, strain panel (AID 1159580);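 also: tested at 20 µM; growth read once vehicle control cultures reached saturation at 30 °C; 1 = growth at the plate median or of vehicle wells; lower values mean less growth of the strain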
# Conditions: S. cerevisiae deletion strains, growth OD
# [1] = locus YDL101C, strain DUN1, stronger effect = lower value
# [2] = locus YHR030C, strain SLT2, stronger effect = lower value
# [3] = locus YAR019C, strain CDC15, stronger effect = lower value
# [4] = locus YBL105C, strain PKC1, stronger effect = lower value
# [5] = locus YBR135W, strain CKS1, stronger effect = lower value
# [6] = locus YBR136W, strain MEC1, stronger effect = lower value
# [7] = locus YBR160W, strain CDC28, stronger effect = lower value
# [8] = locus YDL017W, strain CDC7, stronger effect = lower value
# [9] = locus YDL028C, strain MPS1, stronger effect = lower value
# [10] = locus YDL108W, strain KIN28, stronger effect = lower value
# [11] = locus YDL132W, strain cdc53, stronger effect = lower value
# [12] = locus YDL214C, strain PRR2, stronger effect = lower value
# [13] = locus YDR052C, strain DBF4, stronger effect = lower value
# [14] = locus YDR054C, strain cdc34, stronger effect = lower value
# [15] = locus YDR226W, strain ADK1, stronger effect = lower value
# [16] = locus YDR477W, strain SNF1, stronger effect = lower value
# [17] = locus YER123W, strain YCK3, stronger effect = lower value
# [18] = locus YER133W, strain GLC7, stronger effect = lower value
# [19] = locus YFL009W, strain cdc4, stronger effect = lower value
# [20] = locus YFL029C, strain CAK1, stronger effect = lower value
# [21] = locus YFR003C, strain YPI1, stronger effect = lower value
# [22] = locus YFR019W, strain FAB1, stronger effect = lower value
# [23] = locus YFR028C, strain CDC14, stronger effect = lower value
# [24] = locus YGR040W, strain KSS1, stronger effect = lower value
# [25] = locus YGR052W, strain FMP48, stronger effect = lower value
# [26] = locus YGR092W, strain DBF2, stronger effect = lower value
# [27] = locus YHR079C, strain IRE1, stronger effect = lower value
# [28] = locus YHR082C, strain KSP1, stronger effect = lower value
# [29] = locus YHR205W, strain SCH9, stronger effect = lower value
# [30] = locus YIL147C, strain SLN1, stronger effect = lower value
# [31] = locus YJL095W, strain BCK1, stronger effect = lower value
# [32] = locus YJL128C, strain PBS2, stronger effect = lower value
# [33] = locus YJL157C, strain FAR1, stronger effect = lower value
# [34] = locus YJR016C, strain ILV3, stronger effect = lower value
# [35] = locus YJR066W, strain TOR1 (second series), stronger effect = lower value
# [36] = locus YJR066W, strain TOR1, stronger effect = lower value
# [37] = locus YKL048C, strain ELM1, stronger effect = lower value
# [38] = locus YKL067W, strain YNK1, stronger effect = lower value
# [39] = locus YKL101W, strain HSL1, stronger effect = lower value
# [40] = locus YKL193C, strain SDS22, stronger effect = lower value
# [41] = locus YKL203C, strain TOR2, stronger effect = lower value
# [42] = locus YLR113W, strain HOG1, stronger effect = lower value
# [43] = locus YLR133W, strain CKI1, stronger effect = lower value
# [44] = locus YLR403W, strain SFP1, stronger effect = lower value
# [45] = locus YML070W, strain DAK1, stronger effect = lower value
# [46] = locus YMR001C, strain CDC5, stronger effect = lower value
# [47] = locus YMR205C, strain PFK2 (second series), stronger effect = lower value
# [48] = locus YMR277W, strain FCP1, stronger effect = lower value
# [49] = locus YNL006W, strain LST8, stronger effect = lower value
# [50] = locus YNL020C, strain ARK1, stronger effect = lower value
# [51] = locus YNL161W, strain CBK1, stronger effect = lower value
# [52] = locus YNL183C, strain NPR1, stronger effect = lower value
# [53] = locus YNL207W, strain RIO2, stronger effect = lower value
# [54] = locus YNL222W, strain SSU72, stronger effect = lower value
# [55] = locus YNL307C, strain MCK1 (second series), stronger effect = lower value
# [56] = locus YOL078W, strain AVO1, stronger effect = lower value
# [57] = locus YOL136C, strain PFK27, stronger effect = lower value
# [58] = locus YOR061W, strain CKA2, stronger effect = lower value
# [59] = locus YOR119C, strain RIO1, stronger effect = lower value
# [60] = locus YOR231W, strain MKK1, stronger effect = lower value
# [61] = locus YOR329C, strain SCD5, stronger effect = lower value
# [62] = locus YPL031C, strain PHO85, stronger effect = lower value
# [63] = locus YPL153C, strain RAD53, stronger effect = lower value
# [64] = locus YPL204W, strain HRR25, stronger effect = lower value
# [65] = locus YPL209C, strain IPL1, stronger effect = lower value
# [66] = locus YPL256C, strain CLN2, stronger effect = lower value
# [67] = locus YPR025C, strain CCL1, stronger effect = lower value
# [68] = locus YPR106W, strain ISR1, stronger effect = lower value
# [69] = locus YPR111W, strain DBF20, stronger effect = lower value
# [70] = strain NNK1, stronger effect = lower value
# [71] = strain TSCII, stronger effect = lower value
smiles,measurement,setting,value
CC(C)(C)c1ccc(C(=O)N/N=C\c2cc(Cl)cc(Cl)c2O)cc1,normalized growth,"locus YAL013W, strain DEP1, stronger effect = lower value",0.909 (active)
same,normalized growth,"locus YBR229C, strain ROT2, stronger effect = lower value",0.832 (active)
same,normalized growth,"locus YCL061C, strain MRC1, stronger effect = lower value",0.818 (active)
same,normalized growth,[1],0.852 (active)
same,normalized growth,"locus YDR150W, strain NUM1, stronger effect = lower value",1.19
same,normalized growth,"locus YEL061C, strain CIN8, stronger effect = lower value",0.624 (active)
same,normalized growth,"locus YGR078C, strain PAC10, stronger effect = lower value",0.847 (active)
same,normalized growth,[2],0.452 (active)
same,normalized growth,"locus YHR087W, strain rtc3, stronger effect = lower value",0.872 (active)
same,normalized growth,"locus YJR043C, strain POL32, stronger effect = lower value",0.876 (active)
same,normalized growth,"locus YJR075W, strain HOC1, stronger effect = lower value",0.996
same,normalized growth,"locus YKL190W, strain CNB1, stronger effect = lower value",0.316 (active)
same,normalized growth,"locus YLR039C, strain RIC1, stronger effect = lower value",0.165 (active)
same,normalized growth,"locus YLR058C, strain SHM2 (second series), stronger effect = lower value",0.97
same,normalized growth,"locus YLR085C, strain ARP6, stronger effect = lower value",0.285 (active)
same,normalized growth,"locus YLR262C, strain YPT6, stronger effect = lower value",0.182 (active)
same,normalized growth,"locus YML094W, strain GIM5, stronger effect = lower value",0.645 (active)
same,normalized growth,"locus YMR219W, strain ESC1, stronger effect = lower value",0.83 (active)
same,normalized growth,"locus YMR263W, strain SAP30, stronger effect = lower value",0.893
same,normalized growth,"locus YNL128W, strain TEP1, stronger effect = lower value",0.377 (active)
same,normalized growth,"locus YNL153C, strain GIM3, stronger effect = lower value",0.826 (active)
same,normalized growth,"locus YNL298W, strain CLA4 (second series), stronger effect = lower value",0.642 (active)
same,normalized growth,"locus YNL322C, strain KRE1, stronger effect = lower value",0.998
same,normalized growth,"locus YNR030W, strain Alg12, stronger effect = lower value",0.617 (active)
same,normalized growth,"locus YPL055C, strain LGE1, stronger effect = lower value",0.858
same,normalized growth,"locus YPL241C, strain CIN2, stronger effect = lower value",0.428 (active)
same,normalized growth,"locus YPR135W, strain CTF4, stronger effect = lower value",0.69
O=C(N/N=C\c1cc(Cl)cc(Cl)c1O)c1ccccc1Oc1ccccc1,normalized growth,[3],0.965
same,normalized growth,[4],0.967
same,normalized growth,[5],0.981
same,normalized growth,[6],0.964
same,normalized growth,[7],0.974
same,normalized growth,[8],0.975
same,normalized growth,[9],0.963
same,normalized growth,[1],0.981
same,normalized growth,[10],0.958
same,normalized growth,[11],0.955
same,normalized growth,[12],0.933
same,normalized growth,[13],0.97
same,normalized growth,[14],0.96
same,normalized growth,[15],0.966
same,normalized growth,[16],0.945
same,normalized growth,[17],0.882
same,normalized growth,[18],0.949
same,normalized growth,[19],0.958
same,normalized growth,[20],0.953
same,normalized growth,[21],0.961
same,normalized growth,[22],0.946
same,normalized growth,[23],0.962
same,normalized growth,[24],0.934
same,normalized growth,[25],0.929
same,normalized growth,[26],0.885
same,normalized growth,[2],0.855
same,normalized growth,[27],0.917
same,normalized growth,[28],0.916
same,normalized growth,[29],0.844
same,normalized growth,[30],0.967
same,normalized growth,[31],0.871
same,normalized growth,[32],0.921
same,normalized growth,[33],0.939
same,normalized growth,[34],0.974
same,normalized growth,[35],0.939
same,normalized growth,[36],0.933
same,normalized growth,[37],0.895
same,normalized growth,[38],0.901
same,normalized growth,[39],0.89
same,normalized growth,[40],0.965
same,normalized growth,[41],0.969
same,normalized growth,[42],0.722 (active)
same,normalized growth,[43],0.926
same,normalized growth,[44],0.925
same,normalized growth,[45],0.891
same,normalized growth,[46],0.961
same,normalized growth,[47],0.913
same,normalized growth,[48],0.971
same,normalized growth,[49],0.982
same,normalized growth,[50],0.906
same,normalized growth,[51],0.971
same,normalized growth,[52],0.88
same,normalized growth,[53],0.945
same,normalized growth,[54],0.971
same,normalized growth,[55],0.906
same,normalized growth,[56],0.975
same,normalized growth,[57],0.913
same,normalized growth,[58],0.905
same,normalized growth,[59],0.922
same,normalized growth,[60],0.91
same,normalized growth,[61],0.976
same,normalized growth,[62],0.938
same,normalized growth,[63],0.924
same,normalized growth,[64],0.919
same,normalized growth,[65],0.982
same,normalized growth,[66],0.818 (active)
same,normalized growth,[67],0.966
same,normalized growth,[68],0.968
same,normalized growth,[69],0.952
same,normalized growth,[70],0.959
same,normalized growth,[71],0.967
Nc1ccccc1C(=O)N/N=C\c1cc(Cl)cc(Cl)c1O,normalized growth,[3],0.968
same,normalized growth,[4],0.958
same,normalized growth,[5],0.97
same,normalized growth,[6],0.962
same,normalized growth,[7],0.968
same,normalized growth,[8],0.963
same,normalized growth,[9],0.964
same,normalized growth,[1],0.97
same,normalized growth,[10],0.965
same,normalized growth,[11],0.954
same,normalized growth,[12],0.758
same,normalized growth,[13],0.959
same,normalized growth,[14],0.955
same,normalized growth,[15],0.957
same,normalized growth,[16],0.694
same,normalized growth,[17],0.435 (active)
same,normalized growth,[18],0.76
same,normalized growth,[19],0.949
same,normalized growth,[20],0.966
same,normalized growth,[21],0.962
same,normalized growth,[22],0.838
same,normalized growth,[23],0.948
same,normalized growth,[24],0.777
same,normalized growth,[25],0.325 (active)
same,normalized growth,[26],0.13 (active)
same,normalized growth,[2],0.657 (active)
same,normalized growth,[27],0.485 (active)
same,normalized growth,[28],0.682
same,normalized growth,[29],0.564 (active)
same,normalized growth,[30],0.963
same,normalized growth,[31],0.425 (active)
same,normalized growth,[32],0.972
same,normalized growth,[33],0.685 (active)
same,normalized growth,[34],0.976
same,normalized growth,[35],0.404 (active)
same,normalized growth,[36],0.546
same,normalized growth,[37],0.579 (active)
same,normalized growth,[38],0.649 (active)
same,normalized growth,[39],0.301 (active)
same,normalized growth,[40],0.967
same,normalized growth,[41],0.65 (active)
same,normalized growth,[42],0.434 (active)
same,normalized growth,[43],0.586 (active)
same,normalized growth,[44],0.669
same,normalized growth,[45],0.494 (active)
same,normalized growth,[46],0.956
same,normalized growth,[47],0.527 (active)
same,normalized growth,[48],0.958
same,normalized growth,[49],0.967
same,normalized growth,[50],0.516 (active)
same,normalized growth,[51],0.967
same,normalized growth,[52],0.43 (active)
same,normalized growth,[53],0.948
same,normalized growth,[54],0.967
same,normalized growth,[55],0.27 (active)
same,normalized growth,[56],0.969
same,normalized growth,[57],0.588 (active)
same,normalized growth,[58],0.491 (active)
same,normalized growth,[59],0.696 (active)
same,normalized growth,[60],0.393 (active)
same,normalized growth,[61],0.97
same,normalized growth,[62],0.688
same,normalized growth,[63],0.583 (active)
same,normalized growth,[64],0.655 (active)
same,normalized growth,[65],0.969
same,normalized growth,[66],0.456 (active)
same,normalized growth,[67],0.967
same,normalized growth,[68],0.96
same,normalized growth,[69],0.946
same,normalized growth,[70],0.939
same,normalized growth,[71],0.962
